HIF-2a inh: HIF-2a inhibition. 786-0 RCC cells HIF-2a reporter, luciferase luminescence, overnight. AID 624352. inhibition, % at 18.8 µM. 360,000 tested, 0.72% active;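 active = inhibition of the luminescence signal of 40% or more relative to plate controls, in a single-dose primary screen at 18.75 µM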
CF NFkB inh: inhibitors of cystic fibrosis induced NF-kB; KKLEB NF-kB-GFP reporter, PAF-induced, GFP fluorescence overnight; inhibition, % at 5 µM; 360,000 tested, 0.86% active;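 active = at least 50% inhibition at 5 µM, scaled per plate between neutral and stimulator controls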;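 also: PAF is a Pseudomonas aeruginosa culture filtrate used as stimulus; plate controls were PAF-stimulated DMSO wells for no effect and unstimulated DMSO wells for full effect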
Shn3 inh set2: reduces Shn3 3'UTR luciferase signal in osteoblasts. AID 588674. Clone20 osteoblast Shn3 3'UTR firefly luciferase, 24 h. 360,000 tested, 0.52% active. inhibition, % at 12.5 µM;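 active = mean inhibition of at least 75% with every replicate also reaching 75%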;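 also: 0% = median of neutral control wells and 100% = pilot-screen positive control compound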
MITF TRPM1 inh: reduces MITF-dependent TRPM1 promoter luciferase signal; SK-MEL-5 TRPM1 promoter luciferase, 24 h; 330,000 tested, 0.83% active; inhibition, % at 12.5 µM; AID 488899;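 active = mean inhibition across replicates of 60% or more, whatever share of single replicates reaches that level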
KKLEB cytotox: reduces viability of KKLEB cystic fibrosis airway cells | KKLEB CF airway cells viability, ATPlite luminescence, overnight; active compounds read low; cells stimulated with P. aeruginosa culture filtrate | activity change (cytotoxicity), % at 5 µM | 360,000 tested, 0.36% active | AID 602141;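 active = corrected activity change at or below -50% at 5 µM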
Peg3 prom inh: Peg3 promoter activity inhibition | HeLa PEG-Prom luciferase reporter, luminescence, overnight | inhibition, % at 20 µM | 360,000 tested, 1.7% active | AID 588405;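 active = inhibition of at least 50% at 20 µM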
Starred values were filed as active, the others as inactive; ? = inconclusive; · = no result given. Shown are actives, neighbours in structure and some others; about 2.7% of the full set was active somewhere.

SMILES	HIF-2a inh	CF NFkB inh	Shn3 inh set2	MITF TRPM1 inh	KKLEB cytotox	Peg3 prom inh
Cc1cc(C)c2nc(N3CCC(C(=O)NCC4CCCO4)CC3)sc2c1 (configuration not stated)	-50	-6	-13	-21	18	-35
N#Cc1ccc(-c2nc3ccc(Cl)cn3c2Cc2ccccc2)cc1	-136	-6	10	·	-5	-51
Cc1cc(-c2nn(-c3ccccc3)cc2/C=C2\SC(N)=NC2=O)ccc1OC(C)C	4	-14	8	-6	12	78*
N#CC(C#N)=NNc1ccc([N+](=O)[O-])cc1	-8	57*	13	-2	-26	-41
Cc1ccc(/C=C2\CCOC2=O)cc1	-66	-8	7	-5	12	-48
O=C(CNC(=O)C12CC3CC(CC(C3)C1)C2)OCc1ccc(F)cc1Cl	6	-16	25	-1	-6	-13
O=C(CSc1nc2ccccc2s1)N1CCCCC1	-290	-5	-82	-75	18	-243
COc1cc(OC)c(N(C)S(=O)(=O)c2cccc(C(=O)Nc3nccs3)c2)cc1Cl	22	-14	31	1	12	51*
CN(C)/C=C(\C=N\OCc1ccc(Cl)cc1Cl)C(=O)Nc1ccc(Cl)c(Cl)c1	6	56*	6	11	-60*	11
Cc1cccc(N=Nc2ccc(O)c3ncccc23)c1	-94	-4	87*	71*	3	-102
CN(C)C(=O)c1ccc(SC(=S)NCc2ccccc2)cc1	4	8	?	·	-6	85*
CN(C)S(=O)(=O)c1ccc(C(=O)/C=C/c2cccnc2)cc1	27	12	63	-4	7	100*
Cc1cc2nc(-c3ccc(SCC(=O)Nc4ccc(S(=O)(=O)N5CCCC5)cc4)nc3)[nH]c2cc1C	-194	23	-31	-28	-54*	-78
CCn1cc([N+](=O)[O-])c(C(=O)Nc2ccn(Cc3ccccc3F)n2)n1	8	10	9	13	6	-1
O=C(Nc1ccc2oc(-c3cccnc3)nc2c1)c1ccc([N+](=O)[O-])o1	24	89*	52	71*	-58*	108*
COc1ccccc1NC(=O)N1CCC(C(=O)c2ccc(F)cc2)CC1	-8	-2	-20	4	11	7
C(=NN=C(NN=Cc1cccs1)NN=Cc1cccs1)c1cccs1	-123	-21	-8	-7	1	78*
CN1CCN(C(=O)c2cc([N+](=O)[O-])ccc2Cl)CC1	15	6	6	1	2	13
COc1ccc(NC(=S)/N=C(\N)Nc2nc(C)c3ccc(C)cc3n2)cc1	-2	-20	66	9	-5	53*
NC(=O)c1ccccc1N/C=C/C(=O)c1ccc(Cl)cc1Cl	-70	-18	·	-35	-65*	-136
O=C(NCc1ccc(F)c(F)c1)C1Cc2c(-c3ccc4c(c3)OCO4)ccnc2O1 (configuration not stated)	8	19	-2	·	-34	10
CCC(=O)NC(c1ccc(OC)cc1)c1cc(Cl)c2cccnc2c1O (configuration not stated)	9	2	60	50	2	48
O=[N+]([O-])c1cccc(COc2ccccc2CO)c1	-41	·	·	·	·	·
O=C(OCC(=O)c1ccc[nH]1)c1ccc(S(=O)(=O)C(F)F)cc1	2	-7	-11	·	10	-13
COc1ccc(CC(=O)NCCc2ccc(OC)c(OC)c2)cc1	15	-16	9	-7	1	52*
SMILES	HIF-2a inh	CF NFkB inh	Shn3 inh set2	MITF TRPM1 inh	KKLEB cytotox	Peg3 prom inh
CCc1nnc(NC(=O)c2cc([N+](=O)[O-])ccc2N2CCOCC2)s1	14	-2	0	-13	0	4
Cc1onc(-c2c(F)cccc2Cl)c1C(=O)Nc1sc2c(c1C(N)=O)CCC2	-3	-6	36	13	-4	52*
Oc1[nH]c2ccccc2c1N=Nc1nc(Nc2ccccc2)nc(N2CCOCC2)n1	-16	34	83	-8	-15	70*
CC1SCC(=O)N(CC(=O)Nc2ccc3c(c2)OCCO3)C1=O (configuration not stated)	5	0	8	-4	3	18
Fc1cc(F)c(F)c(SCCc2ccncc2)c1F	14	10	87*	15	-1	9
COc1ccc(CNC(=O)c2ccc(Cn3cc(Cl)cn3)o2)cc1	13	7	17	10	3	5
CC(C)C[C@H]1CNC(=S)N1C[C@H]1CCCN1C[C@H](CC(C)C)N1C[C@H](Cc2ccc(O)cc2)N(CC2CCCCCC2)C1=S	2	37	-16	·	-26	87*
Cc1cc(NCCCCCCCNc2cc(C)nc3cc([N+](=O)[O-])ccc23)c2ccc([N+](=O)[O-])cc2n1	33	7	86*	?	11	102*
COc1ccc(C)cc1NC(=O)CCNS(=O)(=O)c1ccc2c(c1)CC(C)N2C(C)=O (configuration not stated)	16	18	4	3	1	8
COc1ccc(NC(=O)c2cc(-c3ccccc3O)n[nH]2)cc1Cl	-64	-6	1	-4	11	-41
O=C(Nc1ccc(Cl)c(S(=O)(=O)N2CCOCC2)c1)c1ccc(OCC2CCCO2)cc1 (configuration not stated)	-8	2	77	72*	1	103*
CN(Cc1ccccc1)C(=O)Cn1c(=O)c2cccn2c2cccnc21	-8	1	-6	1	-6	-8
CC1(C)CC(=O)c2c(O)cc(OCC(=O)Nc3ccc(S(N)(=O)=O)cc3)cc2O1	15	0	9	-6	11	13
O=S(=O)(Nc1ccc(O)c2ccccc12)c1cccs1	13	86*	24	58	-8	21
Cc1cc(C(C)(C)C)cc(S(=O)(=O)NCCc2ccncc2)c1C	14	-1	19	12	1	18
CCN(CC)C(=O)C1=C(C)N(Cc2ccc(OC)cc2)C(=O)C(CC(=O)NC2CC2)C1 (configuration not stated)	15	-5	-25	·	2	-19
COc1ccccc1OCC(=O)c1[nH]c(C)c(C(C)=O)c1C	-5	-25	85*	13	4	-18

Assay outcomes as filed in PubChem.
